Reference: PubChem BioAssay AID1443 (Sanford-Burnham Center for Chemical Genomics, 2008)
Among all 220,000 compounds or so, about 880 (0.4%) were called active. This is one part of a sample in which actives are shown more often than they occur. Unmarked numbers belong to inactive results.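 How the source made its calls: active means cell killing above 50% in the first pass at 4 µM, then a duplicate retest at 5 µM averaging 50% or more; inactive means the rest.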

test: compounds killing PPC-1 cancer cells with TRAIL present, primary screen, TRAIL potentiator project, ATPLite luminescence, uHTS (AID 1443); details: PPC-1 cells + TRAIL, ATPLite viability luminescence, active compounds read high; at 4 µM unless noted;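 further: plate controls were cells with TRAIL plus DMSO for no effect and medium-only wells lacking cells for full effect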

| SMILES | cell killing (% activity) |
| --- | --- |
| COc1cc(/C=N/NC(=O)c2ccccc2)ccc1OS(=O)(=O)c1ccccc1 | 21.5% |
| NS(=O)(=O)c1cccnc1Nc1cccc(Cl)c1 | 23% |
| CCOC(=O)CSc1nnc(-c2ccc([N+](=O)[O-])cc2)o1 | 7.7% |
| CCOc1ccc(/C=N/Nc2nncc(-c3ccccc3)n2)cc1OC | -7.3% |
| COc1ccc(NC(=O)C2=NNC(=O)CC2)cc1S(=O)(=O)N1CCCCC1 | 2.4% |
| Cc1cc(C)c(C)c(S(=O)(=O)N[C@@H](C)C(=O)OC(C)C(=O)NC(N)=O)c1C (stereo not given in full) | 18.2% |
| Cc1ccc(C(=O)N/C(=C\c2ccco2)C(=O)NC2CCS(=O)(=O)C2)cc1 (stereo not given) | 9.8% |
| O=C(COC(=O)c1ccc(Cl)nc1)NCc1ccc2c(c1)OCO2 | -2.9% |
| Fc1ccccc1Cn1cnc(NC(=S)NCCc2ccccc2)n1 | 23.7% |
| Cn1c(=NC(=O)CSCC(=O)N2CCCCC2)sc2ccccc21 | 21.3% |
| CCOC(=O)c1sc(NC(=O)CSc2nc3c(c(=O)n2-c2ccccc2)SCC3)c(C(=O)OCC)c1C | 5.5% |
| O=C(CCl)Nc1cccc(CP(=O)(c2ccccc2)c2ccccc2)c1 | -1.1% |
| O=C(COC(=O)c1ccc(S(=O)(=O)Nc2ccccc2)cc1)NCC1CCCO1 (stereo not given) | 14.7% |
| COc1ccc(C2=Nc3cc(C)ccc3OC2)cc1 | 52.1% (active) |
| CCC(C)Cn1c(O)cc2nn(-c3nc4ccccc4s3)c(=O)c-2c1C (stereo not given) | 56% [at 5 µM] (active) |
| CC(c1ccccn1)N(CCN(C)C)C(=S)Nc1ccccc1F (stereo not given) | 20.3% |
| Cc1ccc(-c2cc(C(=O)N/N=C/C=C/c3ccco3)c3ccccc3n2)cc1C | 55.7% [at 5 µM] (active) |
| O=C(CCS(=O)(=O)c1ccccc1Cl)Nc1ccc(S(=O)(=O)Nc2ncccn2)cc1 | 1.8% |
| COc1ccccc1NC(=O)CCSc1nnc(-c2ccc(O)cc2)o1 | -2.2% |
| COc1ccc(-c2cn3cccnc3n2)cc1 | 13.9% |

| SMILES | cell killing (% activity) |
| --- | --- |
| CC(C)n1cnc2c(Nc3cccc(Cl)c3)nc(N(CCO)CCCO)nc21 | 8.8% |
| COCCNC(=O)/C(C#N)=C/c1cccc(OCc2ccccc2)c1 | 6.3% |
| Nn1c(SCC(=O)NC2CCCC2)nnc1-c1ccccc1F | 2.5% |
| Cc1cc(-n2cnc(-c3cn(C)nc3C)n2)no1 | -10.4% |
| CC(C)(O)C#Cc1ncc(C(F)(F)F)cc1Cl | 3.1% |
| CC(C)c1ccc(NC(=S)NNc2ccc(Cl)c(C(=O)O)c2)cc1 | -1.7% |
| COc1ccc(CCNC2=CC(=O)CC(C)(C)C2)cc1 | 14.5% |
| COc1ccc(C(=O)Nc2nncs2)c(OC)c1 | 21.1% |
| Cc1cc(=O)oc2c(C(=O)c3ccccc3)c(OCC(N)=O)ccc12 | 6.8% |
| COc1cccc(NC(=O)CC(c2ccc(OC(C)C)cc2)c2ccccc2OC)c1 (stereo not given) | 22.6% |
| CC(NC(=O)CCC(=O)N1CCN(S(=O)(=O)c2ccc(Cl)cc2)CC1)c1ccccc1 (stereo not given) | 16.9% |
| Cc1sc2nc(COC(=O)C(NC(=O)c3ccc(Cl)cc3Cl)C(C)C)[nH]c(=O)c2c1C (stereo not given) | 2.9% |
| COc1ccc(Cn2c(O)c(/C=C3/C=CC=N3)c(=O)[nH]c2=O)cc1 | 5.9% |
| Cc1cc(NC(=O)CN2CCCC(C)C2)n(-c2nc3ccccc3s2)n1 (stereo not given) | -3.9% |
| CCOc1cc(NC(=O)c2ccccn2)c(OCC)cc1NC(=O)c1ccc(OC)cc1 | 6.2% |
| COc1ccc2cc(-c3[nH]ncc3CNCCn3nc(C)cc3C)ccc2c1 | 0.6% |
| CC(C(=O)Nc1ccc(F)c(F)c1F)N1CCCCCC1 (stereo not given) | 30.5% |
| CCOc1ccc(-c2ccc(SCC(=O)N3CCOCC3)nn2)cc1 | 56.9% [at 5 µM] (active) |
| CCN(CC(=O)Nc1ccc(S(=O)(=O)N2CCCC2)cc1)CC(=O)Nc1cccc(OC)c1 | 6.9% |
| Cc1nc(-c2ccc(Cl)cc2)sc1C(=O)NN | 59.4% [at 5 µM] (active) |

| SMILES | cell killing (% activity) |
| --- | --- |
| Cn1cnc([N+](=O)[O-])c1Sc1n[nH]c(N)n1 | -16.4% |
| CCOC(=O)C1=C(c2ccc(OC)cc2)C(=O)c2ccccc2C1=O | 23.5% |
| Cc1c(C2=CCN(S(=O)(=O)c3ccc(Cl)cc3)CC2)c2ccccc2n1C | 31.7% |
| S=c1[nH]nc(/C=C/c2ccccc2)o1 | -2.3% |
| CCOc1cccc(/C=C/c2ccc3ccccc3n2)c1OC(C)=O | 49.3% |
| CN(C)/C=C(/C(=O)c1ccc(Cl)c(Cl)c1)c1nnnn1-c1ccccc1 | 10.3% |
| NC(=O)COC(=O)/C=C/c1ccc2ccccc2n1 | 14.6% |
| Cc1ccc(SCC(=O)c2sc(-c3ccccc3)nc2C)cc1 | 8.5% |
| Clc1ccc2nc(-c3ccccc3)nc(C(Cl)Cl)c2c1 | 79.2% [at 5 µM] (active) |
| O=C(O)/C=C/c1cn(-c2ccccc2)nc1-c1cccs1 | 15.1% |
| COc1ccc(C(=O)/C=C/Nc2ccccn2)cc1 | 74.5% [at 5 µM] (active) |
| Cc1cccc(C2c3[nH]c4ccccc4c3CCN2C(=O)c2cc(-c3cccn3C)n[nH]2)n1 (stereo not given) | -11.4% |
| Cc1cc(C)nc(NC(=O)/C=C/c2ccc(Cl)cc2)n1 | -2.4% |
| O=C(Oc1ccccc1)c1ccc2nccnc2c1 | 25.8% |
| COc1cc(SC)ccc1C(=O)Nc1nc(C)cs1 | 96% [at 5 µM] (active) |
| COc1ccc(-c2noc(-c3ccc(C)cc3)n2)cc1 | 25.4% |
| CN(Cc1ccccc1)Cc1ccccc1F | 10.6% |
| CCOc1ccc(CN2CCN(Cc3ccon3)CC2CCO)cc1 (stereo not given) | 8.1% |
| COc1ccc(OC)c(C(=O)c2ccc(Cl)cc2)c1 | -11.3% |
| COc1ccc(-c2cn3ccc(C)cc3n2)cc1 | 89% [at 5 µM] (active) |
